PD-1 reversal = activators reversing PD-1 mediated T-cell inhibition, primary screen, luminescence, primary human CD4 T cells, PD-L1 beads. CellTiter-Glo 96 h. activation, % (no concentration beside the values). 29,000 tested, under 10 active; call rule not given here;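 note: 0% = median vehicle wells and 100% = positive control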
ROS inducer = ROS inducers in U2OS cancer cells, primary screen, cell-based, H2DCF-DA fluorescence; U2OS ROS induction; ROS induction (% of piperlongumine), % at 10 µM; 46,000 compounds, 2% hits; AID 624156, 2012; in the data active = ROS induction above about 79%, passing the limit was not always enough;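 note: 0% = DMSO vehicle median and 100% = reference compound median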
YB-1 expr inh = inhibitors of YB-1 gene expression, primary screen, cell-based, fluorescence | U2OS, qRT-PCR YB-1 vs CDIP delta delta Cp, 16 h; stronger effect = higher value; zero = DMSO, each unit about twofold | delta delta Cp (YB-1 minus CDIP) (concentration not given with the values) | 30,000 compounds, 0.37% hits | AID 434959, 2010;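 active = delta delta Cp rounded down to an integer at or above 3, about 3 SD of DMSO wells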;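 note: higher means less YB-1 transcript or more CDIP transcript relative to DMSO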
Starred values were filed as active, the others as inactive; . = not tested or not shown. Compounds with a hit are over-represented: about 2.1% of the library has one in this group of screens.

SMILES | PD-1 reversal | ROS inducer | YB-1 expr inh
Oc1ccccc1-c1cc(-c2ccccc2O)nc(-c2ccccc2)n1 | . | 1.7 | .
COc1cc(-c2noc(-c3c(-c4ccccc4Cl)noc3C)n2)cc(OC)c1OC | . | 117.4* | .
O=C(c1ccccc1)N1Cc2ccccc2[C@H]2OC(c3ccc(OCCCO)cc3)=N[C@@]2(Cc2ccccc2)C1=O | . | 36.4 | -0.227
CC(=O)N/C(=C/c1ccccc1Br)C(=O)NCc1ccc(C)cc1 | . | -5.3 | .
CC(O)CC(=O)c1cc(O)ccc1O (centres undefined) | 1.7 | -4.5 | 4.61*
C[C@H]1CN([C@@H](C)CO)C(=O)c2cccc(NC(=O)c3cnccn3)c2O[C@H]1CN(C)Cc1ccc(-c2ccccc2)cc1 | -1.9 | 42.9 | 0.46
Cc1cc(C(=O)Nc2cccc3c2O[C@@H](CN(C)Cc2ccc(Oc4ccccc4)cc2)[C@@H](C)CN([C@@H](C)CO)C3=O)n(C)n1 | -1.1 | 56.9 | 0.601
O=C(c1ccc(Cl)cc1)N1CCN(c2ccc([N+](=O)[O-])c(NCc3ccccn3)c2)CC1 | -2.0 | 4.5 | .
O=C(CSc1ncnc2sc(-c3ccccc3)cc12)Nc1ccccc1Cl | -5.4 | -4.8 | .
COc1ccccc1NC(=O)CSc1ncccn1 | 1.5 | -1.3 | .
COc1ccc(-c2oc3ncn(CCO)c(=N)c3c2-c2ccc(OC)cc2)cc1 | . | 0.5 | .
O=C(/C=C/c1ccccc1)Nc1ccc(N2CCN(c3ccc(C(F)(F)F)cn3)CC2)nc1 | . | -1.7 | .
CC(C)NC(=O)Nc1ccc2c(c1)CC(=O)N([C@H](C)CO)C[C@@H](C)[C@@H](CN(C)Cc1ccccc1)O2 | 0.3 | 9.9 | 0.121
Cc1ccc(-c2nnc3c4ccccc4c(C)nn23)cc1S(=O)(=O)NC(C)c1ccccc1 (centres undefined) | -1.0 | -4.1 | .
C[C@@H]1CN([C@H](C)CO)C(=O)Cc2cc(NS(=O)(=O)c3cccs3)ccc2O[C@H]1CN(C)S(C)(=O)=O | . | 1.6 | 0.299
O=C1Nc2ccc(Br)cc2/C1=C/c1cc2c([nH]1)CCCC2 | -1.3 | 43.3 | -0.131
C[C@H](CO)N1C[C@H](C)[C@H](CN(C)Cc2cccc(C(F)(F)F)c2)Oc2ncc(-c3ccccc3)cc2C1=O | . | 46.6 | 0.222
C[C@H](CO)N1C[C@H](C)[C@H](CN(C)C(=O)Nc2ccc3c(c2)OCO3)Oc2ccc(NS(C)(=O)=O)cc2CC1=O | 1.7 | 122.7* | 0.124
Cc1noc(C)c1NC(=O)N(C)C[C@H]1Oc2ccc(NC(=O)Cn3cnnn3)cc2C(=O)N([C@@H](C)CO)C[C@@H]1C | 0.7 | -5.3 | 3.92*
COC(=O)c1cc(OC)c(OC)cc1NC(=S)N1CCC(C(N)=O)(N2CCCCC2)CC1 | -0.4 | 10.8 | .
COC(=O)COc1cccc(NC(=O)c2cc(OC)cc(OC)c2)c1 | -0.2 | 108.3* | .
O=c1cc(-c2ccccc2)oc2cccc(O)c12 | 1.3 | -1.2 | 0.992
COc1ccc(NC(=O)Nc2ccc3c(c2)CC(=O)N([C@@H](C)CO)C[C@H](C)[C@H](CN(C)Cc2ccc(C(=O)O)cc2)O3)cc1 | -0.2 | 133.3* | 0.24
C=CCN1C(=O)/C(=C/c2cn(C(C)CC)c3ccccc23)C(=O)NC1=S (centres undefined) | -2.9 | 64.6 | -0.292
COC(=O)[C@H]1CC[C@H](OC(C)=O)[C@]2(C)CC[C@@H](C(C)C)[C@@H](OC(=O)/C=C/c3ccccc3)C12 (some centres undefined) | 2.6 | 1.8 | -0.844
SMILES | PD-1 reversal | ROS inducer | YB-1 expr inh
CC(C)(C)C(=O)CSc1nc2c(cc1C#N)N1CCC2CC1 | . | 4.8 | .
CC(=O)N1CCN(c2ccc([N+](=O)[O-])c(NCc3cccnc3)c2)CC1 | -0.7 | 40.0 | .
C[C@@H]1CN([C@@H](C)CO)C(=O)c2cc(NS(=O)(=O)c3ccc(Cl)cc3)ccc2O[C@@H]1CN(C)Cc1ccccc1 | . | 1.7 | -0.0605
COc1ccc(S(=O)(=O)Nc2ccc3c(c2)C(=O)N([C@H](C)CO)C[C@H](C)[C@H](CN(C)S(=O)(=O)c2ccc(Cl)cc2)OCCCC[C@@H](C)O3)cc1 | -7.1 | 91.5* | -0.0271
CC(NS(=O)(=O)c1ccccc1)C(=O)Nc1cc(Cl)ccc1Oc1ccccc1 (centres undefined) | -2.2 | 3.7 | .
Cc1cc(/C=C(/C#N)S(C)(=O)=O)c2c(C)ccc(C(C)C)cc1-2 | . | 85.4* | .
C[C@@H]1CCCCO[C@@H](CN(C)C(=O)C2CCCCC2)[C@@H](C)CN([C@H](C)CO)C(=O)c2cc(NS(=O)(=O)c3cccs3)ccc2O1 | . | 108.6* | -0.245
COc1cc(-c2nnc(SCC(=O)c3ccc(Cl)cc3)n2-c2ccccc2)cc(OC)c1OC | -0.9 | -0.2 | .
COc1ccc(NC(=O)N(C)C[C@H]2Oc3ccc(NC(=O)C4CC4)cc3CC(=O)N([C@H](C)CO)C[C@H]2C)cc1 | 1.0 | -15.5 | 0.0249
NC(=O)[C@H]1[C@@H]2C(=O)O[C@@H](c3ccccc3)[C@@H](c3ccccc3)N2[C@@H](c2ccc(OCCO)cc2)[C@]12C(=O)Nc1ccc(C#CC3(O)CCCCCC3)cc12 | . | -1.6 | -0.208
OC(CSc1ccccn1)CC(O)c1ccccc1 (centres undefined) | . | 3.9 | -0.0148
COc1ccc(-c2cnc3c(c2)C(=O)N([C@H](C)CO)C[C@H](C)[C@H](CN(C)Cc2cccc(C(F)(F)F)c2)O3)cc1 | . | 110.4* | -0.0218
O=C(Nc1ccc(C(F)(F)F)cc1)c1cnc(N2CCN(c3ccccn3)CC2)c2ccccc12 | . | 95.9* | .
COc1ccc(C#Cc2cnc3c(c2)C(=O)N([C@H](C)CO)C[C@H](C)[C@H](CN(C)C(=O)Nc2ccc4c(c2)OCO4)O3)cc1OC | . | 118.4* | 0.0502
COC(=O)CCCCCCC(=O)N/N=C/c1ccc(C)o1 | . | 29.3 | 0.288
COc1ccc(C(=O)Nc2ccccc2C(=O)NC(C(=O)O)C(C)C)cc1 (centres undefined) | 1.5 | -12.0 | .
Cc1ccc(S(=O)(=O)Nc2ccc3c(c2)C(=O)N([C@H](C)CO)C[C@H](C)[C@@H](CN(C)S(=O)(=O)c2c(C)noc2C)OCCCC[C@@H](C)O3)cc1 | . | 12.4 | -0.242
N#CSCC(=O)C12CC3CC(CC(C3)C1)C2 | -7.1 | 55.2 | -0.689
COc1ccc(CN(C)C[C@H]2OCCCC[C@@H](C)Oc3ccc(NC(=O)Nc4ccc(OC)cc4)cc3C(=O)N([C@H](C)CO)C[C@@H]2C)cc1 | -0.9 | 121.9* | 0.529
COc1ccc(NC(=O)N(C)C[C@@H]2Oc3ncc(C#Cc4ccc(OC)c(OC)c4)cc3C(=O)N([C@H](C)CO)C[C@@H]2C)cc1 | . | 104.2* | 0.23
Cc1ccc2nc(-c3cccc(Br)c3)cc(C(=O)NCc3cccnc3)c2c1 | -0.1 | 8.5 | .
COc1cc(/C=N/NC(=O)c2ccc(C(=O)NO)cc2)c(Br)cc1O | . | -11.1 | 0.391
Cc1noc(C)c1NC(=O)Nc1ccc2c(c1)C(=O)N([C@@H](C)CO)C[C@@H](C)[C@@H](CN(C)C(=O)Nc1c(C)noc1C)O2 | 0.4 | 1.5 | -0.45
COc1ccc(CN(C)C[C@@H]2Oc3ccc(NC(=O)C4CC4)cc3CC(=O)N([C@H](C)CO)C[C@@H]2C)cc1 | . | 104.0* | 0.567
O=C1N(Cc2ccccc2)Cc2ccccc2[C@H]2OC(c3ccc(OCCCO)cc3)=N[C@@]12CCS(=O)(=O)c1ccccc1 | . | 243.4* | 0.133
c1ccc(-c2ccc3c(n2)CCc2ccccc2-3)cc1 | -1.0 | 107.3* | -0.192
C=CCc1c(C)c(C#N)c2nc3ccccc3n2c1NCCc1ccc(OC)c(OC)c1 | . | 133.0* | .
Cc1cc(C(=O)Nc2cccc3c2O[C@H](CN(C)Cc2ccc(Oc4ccccc4)cc2)[C@H](C)CN([C@@H](C)CO)C3=O)n(C)n1 | 0.8 | 20.9 | -0.368
